# IMPase cell inh = qHTS Assay for Identifying the Cell-Membrane Permeable IMPase Inhibitors; Inositol monophosphatase 1 (Rattus norvegicus), P97697; CHO-M1 cells, IP1 accumulation, HTRF TR-FRET ratio; inhibition (IP1 accumulation), % at 46.1 µM; 120,000 tested, under 10 active; active = well fitted curve in the direction sought with a large enough effect in the signal ratio, not every such curve was filed as active; inconclusive = small, poorly fitted or top-dose-only effect, or a change in a side signal; inactive = no such curve, though single readings can be large or run the other way; the % refers to the signal ratio;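 note: cells stimulated with carbachol in lithium chloride buffer; higher means more IMPase inhibition seen as more IP1 and lower FRET ratio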
#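 Seeded CHO-M1 cells were dosed with compound at up to 46 uM, stimulated with carbachol for 30 min, then lysed in IP-One detection reagents. Higher IP1 lowers the TR-FRET signal.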
# ALOX12 inhib = qHTS Assay for Inhibitors of 12-hLO (12-human lipoxygenase); Polyunsaturated fatty acid lipoxygenase ALOX12 (Homo sapiens), P18054; purified 12-hLO, xylenol orange hydroperoxide absorbance; Potency, µM (titrated, usually from 57.1 µM), usual class: inhibitors; 0.12% of 150,000 active; AID 1452, 2008; note: nearly all actives have a fitted effect of over 55% in size
#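 Hydroperoxide formation by human 12-lipoxygenase from 40 uM arachidonic acid was followed colorimetrically via ferric-xylenol orange complex, using the 573/405 nm absorbance ratio. Enzyme concentration was 150 nM, with 30 min reaction at room temperature.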
# ALDH1A1 block = qHTS Assay for Inhibitors of Aldehyde Dehydrogenase 1 (ALDH1A1); Aldehyde dehydrogenase 1A1 (Homo sapiens), P00352; Purified ALDH1A1, NADH fluorescence, propionaldehyde substrate; Potency, µM (titrated, usually from 75.3 µM), usual class: inhibitors; 7.3% of 220,000 active; active = well fitted inhibition curve with a large enough effect, not every such curve was filed as active; inconclusive = small, poorly fitted or top-dose-only effect, or another doubt; inactive = no such curve, though single readings can be large or run the other way
# Target sequence (P00352 whole entry, looked up): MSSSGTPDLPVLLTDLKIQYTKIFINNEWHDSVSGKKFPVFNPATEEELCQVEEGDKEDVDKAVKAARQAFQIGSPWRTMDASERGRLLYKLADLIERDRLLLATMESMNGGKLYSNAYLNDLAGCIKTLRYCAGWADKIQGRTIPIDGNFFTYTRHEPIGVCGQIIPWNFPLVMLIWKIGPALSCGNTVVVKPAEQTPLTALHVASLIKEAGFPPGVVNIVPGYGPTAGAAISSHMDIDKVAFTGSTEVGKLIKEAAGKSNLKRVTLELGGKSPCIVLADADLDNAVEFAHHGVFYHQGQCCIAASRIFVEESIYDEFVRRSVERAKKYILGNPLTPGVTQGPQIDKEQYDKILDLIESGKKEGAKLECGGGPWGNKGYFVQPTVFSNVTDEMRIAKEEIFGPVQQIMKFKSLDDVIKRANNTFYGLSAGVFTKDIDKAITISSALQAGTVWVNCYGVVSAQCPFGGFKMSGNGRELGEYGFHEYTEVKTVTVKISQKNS
# IMPase Li cell = qHTS Assay for Identifying the Cell-Membrane Permeable IMPase Inhibitors: Potentiation with Lithium; CHO-M1 cells, IP1 TR-FRET (IP-One), carbachol + lithium; Potency, µM (titrated, usually from 59.4 µM), usual class: inhibitors; 0.35% of 210,000 active; AID 1457, 2008;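 note: IP1 builds up when IMPase is blocked and the TR-FRET signal falls; nearly all actives have a fitted effect of over 50% in size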
#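 Steps: plate 2000 CHO-M1 cells per well and culture 16–30 h; add compound and lithium; incubate 30 min, 37C; add d2-IP1 tracer and Eu cryptate anti-IP1 antibody in lysis buffer; read after 10 min at room temperature.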
# HPGD inh = qHTS Assay for Inhibitors of HPGD (15-Hydroxyprostaglandin Dehydrogenase); 4.3% of 150,000 active; purified HPGD, NADH fluorescence kinetic, PGE2 substrate; Potency, µM, most hits filed as inhibitors; active = well fitted inhibition curve with a large enough effect, not every such curve was filed as active; inconclusive = small, poorly fitted or top-dose-only effect, or another doubt; inactive = no such curve, though single readings can be large or run the other way
#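 NADH formation kinetics: reaction with 30 uM PGE2 and 1 mM NAD+ (final), 20 nM enzyme, Tris-HCl pH 8 with Tween 20, after 15 min compound preincubation at room temperature. Fluorescence change, last versus first of five reads.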
# PNC assembly inh = High Content Assay for Compounds that inhibit the Assembly of the Perinucleolar Compartment | activity change (PNC), negative = inhibition, % at 10 µM | PC3M PTB-GFP, PNC prevalence imaging, 16 h; active compounds read low | 3.1% of 140,000 active;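 active = readout at or below -70, meaning at least 70% loss of cells showing the perinucleolar compartment, a nuclear body marking cancer cells; inconclusive = readout between -30 and a set limit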
#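 PC3M cells stably expressing PTB-GFP, 750–1000 cells/well, treated 16 h at 37 °C with compound (23 nl of library stock), in duplicate. After paraformaldehyde fixation and Hoechst stain, imaged at 20x; PNC prevalence scored by image analysis.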
# Numbers stand for hits; – = inactive; ? = inconclusive; · = no result given; [ ] = another dose, or the depositor's remark. Compounds with a hit are over-represented: about 11% of the library has one in this group of screens. Unless noted, calls come from the whole dose curve; as a rule, active = well fitted curve in the direction sought with a large enough effect; inconclusive = small, poorly fitted or top-dose-only effect, or another doubt; inactive = no such curve, though single readings can be large; an effect the other way counts as inactive or inconclusive.
SMILES,IMPase cell inh,ALOX12 inhib,ALDH1A1 block,IMPase Li cell,HPGD inh,PNC assembly inh
CN(c1ccccc1)c1ccc(/C=C/[N+](=O)[O-])cc1,·,–,8.9µM,–,32µM,–
C=CCc1ccc(OCC(O)COc2ccc(CC=C)cc2OC)c(OC)c1,–,–,10µM,–,–,–
Cc1cccc(N(CC(=O)NCCSCc2cccc(Cl)c2)S(=O)(=O)c2ccccc2)c1C,–,·,·,·,·,·
Cc1noc(C)c1COC(=O)C(c1ccccc1)c1ccccc1,·,·,11µM,–,·,·
Cc1ccc2oc3c(c(=O)c2c1)C(c1ccc(F)cc1)N(Cc1ccc2c(c1)OCO2)C3=O (stereo not given),–,·,·,·,·,·
COc1ccccc1C(=O)NNC(=O)c1ccccc1F,–,–,–,–,–,?
Cc1noc(C)c1S(=O)(=O)N1CCN(C(c2ccccc2)c2ccc(Cl)cc2)CC1 (stereo not given),–,–,?,–,–,-90
Cc1nc(N2CCOCC2)c2nc(-c3ccccc3)n(CCCN3CCCCC3C)c2n1 (stereo not given),·,–,?,–,?,·
N#C[C@@H](Cc1ccc(O)c(O)c1)C(=O)N1CCc2ccccc21,–,?,·,·,·,·
CC1Cc2ccccc2N1C(=O)CSc1nnc(CNc2ccccc2)o1 (stereo not given),–,–,25.1µM,–,–,?
COc1ccc2cnn(CCOc3cc(C)ccc3C(C)C)c(=O)c2c1OC,·,–,–,–,–,-113.4
CCOC(=O)N1CCc2c(sc(NC(=O)CN3CCN(C)CC3)c2C(=O)Nc2ccccc2)C1,·,·,14µM,–,·,·
CC(C)(C)Nc1ncnc2c1cnn2-c1ccccc1,–,–,–,–,25µM,?
Cc1occc1C(=O)Nc1cccc(C(=O)NCc2ccccc2)c1,–,–,?,–,22µM,–
Cc1ccc(NS(=O)(=O)c2ccc(C)c(C(=O)N3CCN(C)CC3)c2)cc1,–,–,–,–,–,–
CC1=C(/C=C/C(=C/C=C/C(C)=C/C(=O)O)c2ccc(C)cc2)C(C)(C)CCC1,·,–[0.00818 µM],?,–,–,·
O=c1c2oc3nc4c(cc3c2ncn1CCCc1ccccc1)CCCC4,·,·,4µM,·,·,·
NC(=O)N/N=C/c1cc(Br)ccc1OC(=O)c1ccccc1,·,–,–,–,–,-81
CC(=O)N1CCC2(CCCN(c3cccc(-c4ccccc4)c3)C2)CC1,·,–,?,–,–,·
O=c1c(Cl)cc(Cl)nn1-c1ccccc1,·,–,32µM,–,–,?
COc1ccccc1CN1CCNC(=O)C1CC(=O)NCCC1=CCCCC1 (stereo not given),·,·,25.1µM,–,·,·
O=C(Nc1nccs1)c1sc2cc(Cl)ccc2c1Cl,–,–,?,–,?,–
O=C(COC(=O)CNC(=O)c1ccc2c(c1)OCO2)Nc1ncc(Cl)cc1Cl,·,·,–,–,·,·
CCCN1C(=O)C(NC(C)=O)c2ccccc21 (stereo not given),–,–,0.126µM,–,–,–
COc1cc(C(=O)N2CCN(C(=O)c3ccco3)CC2)cc(OC)c1OC,–,–,?,–,–,–
CC(CN(C)C)NC(=O)c1ccc(Cc2nc3ccccc3[nH]2)cc1 (stereo not given),·,–,–,·,–,·
